According to PubChem BioAssay AID1159580 (chemical genetic matrix, 2015):
Out of some 5,500 compounds screened, about 2,000 (36%) were called active. About 18% were inconclusive and are not listed. No stated cut-off is given here; in the data, active means normalized growth mostly below about 0.91 (no sharp cut-off); inconclusive means no clear call, values can overlap the other calls; inactive means mostly above about 0.92. The list shows a part of the results.

Experiment: chemical genetic growth profiling, strain panel (AID 1159580);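 further: tested at 20 µM; growth read once vehicle control cultures reached saturation at 30 °C; 1 = growth at the plate median or of vehicle wells; lower values mean less growth of the strain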
Settings: growth OD

Measured: normalized growth

c1cncc(C2CCCCN2)c1 (configuration not stated)
inactive: S. cerevisiae deletion strains, locus YJR066W, strain TOR1, hits give low values 0.974 | S. cerevisiae deletion strains, locus YJR075W, strain HOC1, hits give low values 1.03 | S. cerevisiae deletion strains, locus YKL009W, strain mrt4, hits give low values 0.992 | S. cerevisiae deletion strains, locus YKL068W, hits give low values 1 | S. cerevisiae deletion strains, locus YKL085W, strain MDH1 (second series), hits give low values 0.998 | S. cerevisiae deletion strains, locus YKL085W, strain MDH1, hits give low values 0.998 | S. cerevisiae deletion strains, locus YKL160W, strain elf1, hits give low values 0.992 | S. cerevisiae deletion strains, locus YKL190W, strain CNB1, hits give low values 0.99 | S. cerevisiae deletion strains, locus YKR001C, strain vps1, hits give low values 0.986 | S. cerevisiae deletion strains, locus YKR026C, strain gcn3, hits give low values 0.996 | S. cerevisiae deletion strains, locus YKR091W, strain srl3, hits give low values 0.988 | S. cerevisiae deletion strains, locus YLL001W, strain dnm1, hits give low values 0.993 | S. cerevisiae deletion strains, locus YLL026W, hits give low values 0.996 | S. cerevisiae deletion strains, locus YLL041C, strain sdh2, hits give low values 0.991 | S. cerevisiae deletion strains, locus YLR027C, strain aat2, hits give low values 0.999 | S. cerevisiae deletion strains, locus YLR039C, strain RIC1, hits give low values 1.07 | S. cerevisiae deletion strains, locus YLR058C, strain SHM2, hits give low values 1.01 | S. cerevisiae deletion strains, locus YLR102C, strain apc9, hits give low values 1 | S. cerevisiae deletion strains, locus YLR113W, strain HOG1, hits give low values 0.997 | S. cerevisiae deletion strains, locus YLR221C, strain rsa3, hits give low values 0.991 | S. cerevisiae deletion strains, locus YLR258W, strain gsy2, hits give low values 1.02 | S. cerevisiae deletion strains, locus YLR262C, strain YPT6 (second series), hits give low values 0.986 | S. cerevisiae deletion strains, locus YLR262C, strain YPT6, hits give low values 1.06 | S. cerevisiae deletion strains, locus YLR268W, strain sec22, hits give low values 0.968 | S. cerevisiae deletion strains, locus YLR320W, strain mms22, hits give low values 0.981 | S. cerevisiae deletion strains, locus YLR330W, strain CHS5, hits give low values 1.03 | S. cerevisiae deletion strains, locus YLR342W, strain FKS1 (second series), hits give low values 1.02 | S. cerevisiae deletion strains, locus YLR342W, strain FKS1, hits give low values 0.986 | S. cerevisiae deletion strains, locus YLR357W, strain rsc2, hits give low values 0.959 | S. cerevisiae deletion strains, locus YLR370C, strain arc18, hits give low values 0.988 | S. cerevisiae deletion strains, locus YLR371W, strain rom2, hits give low values 0.985 | S. cerevisiae deletion strains, locus YLR384C, strain iki3, hits give low values 0.98 | S. cerevisiae deletion strains, locus YLR418C, strain cdc73, hits give low values 0.995 | S. cerevisiae deletion strains, locus YML016C, strain PPZ1, hits give low values 1.02 | S. cerevisiae deletion strains, locus YML032C, strain rad52, hits give low values 1.01 | S. cerevisiae deletion strains, locus YML120C, strain ndi1, hits give low values 0.998 | S. cerevisiae deletion strains, locus YML124C, strain tub3, hits give low values 0.998 | S. cerevisiae deletion strains, locus YMR058W, strain fet3, hits give low values 0.993 | S. cerevisiae deletion strains, locus YMR078C, strain ctf18, hits give low values 0.999 | S. cerevisiae deletion strains, locus YMR125W, strain sto1, hits give low values 0.981 | S. cerevisiae deletion strains, locus YMR129W, hits give low values 0.99 | S. cerevisiae deletion strains, locus YMR205C, strain PFK2, hits give low values 1.02 | S. cerevisiae deletion strains, locus YMR223W, strain ubp8, hits give low values 1.01 | S. cerevisiae deletion strains, locus YMR231W, strain pep5, hits give low values 0.981 | S. cerevisiae deletion strains, locus YMR307W, strain GAS1, hits give low values 1.11 | S. cerevisiae deletion strains, locus YNL067W, strain RPL9B, hits give low values 1.01 | S. cerevisiae deletion strains, locus YNL071W, strain lat1, hits give low values 0.998 | S. cerevisiae deletion strains, locus YNL153C, strain GIM3, hits give low values 1.02 | S. cerevisiae deletion strains, locus YNL183C, strain NPR1, hits give low values 0.965 | S. cerevisiae deletion strains, locus YNL209W, strain ssb2, hits give low values 0.991 | S. cerevisiae deletion strains, locus YNL233W, strain BNI4, hits give low values 1.03 | S. cerevisiae deletion strains, locus YNL248C, strain rpa49, hits give low values 0.987 | S. cerevisiae deletion strains, locus YNL250W, strain rad50, hits give low values 1.01 | S. cerevisiae deletion strains, locus YNL271C, strain bni1, hits give low values 0.996 | S. cerevisiae deletion strains, locus YNL298W, strain CLA4, hits give low values 0.988 | S. cerevisiae deletion strains, locus YNL307C, strain MCK1, hits give low values 0.997 | S. cerevisiae deletion strains, locus YNL322C, strain KRE1 (second series), hits give low values 0.985 | S. cerevisiae deletion strains, locus YNR049C, strain mso1, hits give low values 0.99 | S. cerevisiae deletion strains, locus YNR052C, strain pop2, hits give low values 0.995 | S. cerevisiae deletion strains, locus YOL012C, strain htz1 0.806 | S. cerevisiae deletion strains, locus YOL147C, strain pex11, hits give low values 0.991 | S. cerevisiae deletion strains, locus YOR001W, strain rrp6, hits give low values 0.994 | S. cerevisiae deletion strains, locus YOR061W, strain CKA2, hits give low values 1.01 | S. cerevisiae deletion strains, locus YOR069W, strain VPS5, hits give low values 0.993 | S. cerevisiae deletion strains, locus YOR070C, strain gyp1, hits give low values 0.978 | S. cerevisiae deletion strains, locus YOR080W, strain dia2, hits give low values 0.982 | S. cerevisiae deletion strains, locus YOR083W, strain WHI5, hits give low values 1 | S. cerevisiae deletion strains, locus YOR106W, strain vam3, hits give low values 0.997 | S. cerevisiae deletion strains, locus YOR136W, strain idh2, hits give low values 0.978 | S. cerevisiae deletion strains, locus YOR144C, strain elg1, hits give low values 0.996 | S. cerevisiae deletion strains, locus YOR184W, strain ser1, hits give low values 1 | S. cerevisiae deletion strains, locus YOR231W, strain MKK1, hits give low values 1 | S. cerevisiae deletion strains, locus YOR265W, strain rbl2, hits give low values 1.01 | S. cerevisiae deletion strains, locus YOR270C, strain vph1, hits give low values 1 | S. cerevisiae deletion strains, locus YOR290C, strain snf2, hits give low values 1 | S. cerevisiae deletion strains, locus YOR316C, strain cot1, hits give low values 0.998 | S. cerevisiae deletion strains, locus YPL051W, strain arl3, hits give low values 1.01 | S. cerevisiae deletion strains, locus YPL078C, strain atp4, hits give low values 0.994 | S. cerevisiae deletion strains, locus YPL106C, strain sse1, hits give low values 0.972 | S. cerevisiae deletion strains, locus YPL240C, strain hsp82, hits give low values 0.992 | S. cerevisiae deletion strains, locus YPL256C, strain CLN2, hits give low values 0.997 | S. cerevisiae deletion strains, locus YPR119W, strain clb2, hits give low values 0.989 | S. cerevisiae deletion strains, locus YPR141C, strain kar3, hits give low values 1 | S. cerevisiae deletion strains, locus YPR163C, strain tif3, hits give low values 0.99 | S. cerevisiae deletion strains, locus YPR167C, strain met16, hits give low values 0.999 | S. cerevisiae deletion strains, strain wtn01, hits give low values 0.957 | S. cerevisiae strains, strain wild type, hits give low values 1.01
